Experimental data as given in PubChem BioAssay (NCI).
The panel holds about 83,000 compounds, 20% with a hit somewhere; the sample as a whole holds those more often.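 The endpoint reported here, percent growth, reads 100 for growth as untreated, 0 for no net growth and -100 for all cells dead.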 Values without a mark were called inactive. The source made the active and inactive calls. Rule for the calls: active = growth percent below 10; inactive = the rest.

Tests used:
Test in all cases: NCI-60 one-dose screen, 48 h (100 = growth as untreated, 0 = no growth, -100 = all killed)
Conditions in all cases: 10 µM unless noted
SR leukemia = tested on: SR leukemia
RPMI-8226 leukemia = tested on: RPMI-8226 leukemia
OVCAR-8 ovarian = tested on: OVCAR-8 ovarian
OVCAR-5 ovarian = tested on: OVCAR-5 ovarian
OVCAR-4 ovarian = tested on: OVCAR-4 ovarian
SK-OV-3 ovarian = tested on: SK-OV-3 ovarian
IGROV1 ovarian = tested on: IGROV1 ovarian
OVCAR-3 ovarian = tested on: OVCAR-3 ovarian
HS 578T breast = tested on: HS 578T breast
NCI/ADR-RES ovarian = tested on: NCI/ADR-RES ovarian
T-47D breast = tested on: T-47D breast
BT-549 breast = tested on: BT-549 breast
MDA-MB-435 melanoma = tested on: MDA-MB-435 melanoma
SW-620 colon = tested on: SW-620 colon
MCF7 breast = tested on: MCF7 breast
HCT-116 colon = tested on: HCT-116 colon
HCC-2998 colon = tested on: HCC-2998 colon
KM12 colon = tested on: KM12 colon
MDA-MB-468 breast = tested on: MDA-MB-468 breast

Compound | growth (SR leukemia) | growth (RPMI-8226 leukemia) | growth (OVCAR-8 ovarian) | growth (OVCAR-5 ovarian) | growth (OVCAR-4 ovarian) | growth (SK-OV-3 ovarian) | growth (IGROV1 ovarian) | growth (OVCAR-3 ovarian) | growth (HS 578T breast) | growth (NCI/ADR-RES ovarian) | growth (T-47D breast) | growth (BT-549 breast) | growth (MDA-MB-435 melanoma) | growth (SW-620 colon) | growth (MCF7 breast) | growth (HCT-116 colon) | growth (HCC-2998 colon) | growth (KM12 colon) | growth (MDA-MB-468 breast)
COC(OC)C1=C(C)OC(N)=C(C#N)C12C(=O)Nc1ccccc12 (configuration not stated) | 73% | 94.3% | 91.9% | 112% | 101% | 111% | 92% | 101% | 95.4% | 99.2% | 100% | 123% | 94.8% | 85.5% | 60.7% | 100% | 106% | 95.3% | 85.9%
CC1(C)CC[C@]2(C(=O)Nc3ccccc3)CC[C@]3(C)C(=CCC4[C@@]5(C)C[C@@H](O)[C@H](O)[C@@](C)(CO)C5CC[C@]43C)C2C1 (some centres not stated) | 15.2% | 9.08% (active) | 62.7% | 86.2% | 58.9% | 65.5% | 79% | 73.4% | 62.8% | 61.4% | 26.9% | 57% | 47.9% | 72.2% | 19.6% | 34.3% | 81.9% | 55.7% | 22.2%
COc1cc(-c2nc3ccc(C)cc3[nH]2)ccc1OCc1nnc(-c2ccc(Br)cc2)o1 | -16% (active) | -12.9% (active) | 28.4% | 92.1% | 10.6% | 59.3% | 64.2% | 39.1% | -4.08% (active) | 71.4% | -14.6% (active) | 23.8% | 46.1% | 35.5% | 12.8% | 11.5% | 58.7% | 37.7% | 
C=C1CCC2C3(C)COC(c4ccccc4)OC3CCC2(C)C1CC(NCc1ccccc1)C1=CCOC1=O (configuration not stated) | 68.6% | 34.1% | 82.9% | 87.5% | 82.8% | 79.9% | 90.6% | 83% | 78% | 77.7% | 63.6% | 73.4% | 85% | 89.8% | 70.2% | 69% | 81.2% | 85.6% | 49.3%
NS(=O)(=O)c1ccc(NNC(=O)CCC(=O)c2ccccc2)cc1 | 86.8% | 105% | 101% | 112% | 99.2% | 104% | 102% | 114% | 94.7% | 109% | 87.5% | 104% | 105% | 102% | 90.5% | 99% | 109% | 104% | 
O=C(/C=C/Nc1ccc(Cl)cc1)c1ccc2c(c1)Nc1ccccc1S2 | 58.1% | 62.3% | 12.4% | 83.4% | 2.72% (active) | 20.7% | 39.5% | 61.5% | 8.24% (active) | 25.7% | 62.1% | 24.6% | 55.1% | 54.8% | 40.1% | 39.2% | 44.2% | 69.3% | 43.4%
CC(/C=C1\SC(=S)N(CCCC(=O)NC(CC(C)C)C(=O)O)C1=O)=C\c1ccccc1 (configuration not stated) | 101% | 77.6% | 87.5% | 111% | 99.8% | 106% | 109% | 91.3% | 97.5% | 94.1% | 89.7% | 78% | 94.8% | 112% | 82.1% | 71% | 108% | 57.9% | 86.7%
COc1cc(C2CC(c3cc(OC)c(OC)c(OC)c3)=NN2c2ccccc2)ccc1OCc1ccc(C)cc1 (configuration not stated) | 105% | 102% | 98% | 105% | 89.2% | 101% | 94.2% | 101% | 94.5% | 101% | 79.9% | 103% | 97% | 94.3% | 81.3% | 80.6% | 110% | 96.9% | 92.2%
C=CC(=O)Nc1ccc(C)c(Oc2ccc(Cl)cc2)c1 | 24.3% | 23.8% | 38.5% | 64.8% | 56.2% | 77.4% | 46.4% | 36.6% | 51.8% | 37.3% | 41.8% | 22.8% | 43.9% | 43.8% | 36.8% | 52.1% | 58.4% | 47.2% | 10.2%
CN(C)c1nc(NCCNS(=O)(=O)c2ccc(C(=O)/C=C/c3ccc(Cl)cc3)cc2)nc(Nc2ccc(F)cc2)n1 | -41.1% (active) | -17.6% (active) | -73.5% (active) | -67% (active) | -28.3% (active) | 26% | -49.6% (active) | -94.8% (active) | 25.8% | -83.5% (active) | -10% (active) | -66.9% (active) | -87.8% (active) | -95.1% (active) | -77.1% (active) | -91.4% (active) | -91.6% (active) | -83.6% (active) | -25.9% (active)
CC1(C)CC[C@]2(C(=O)O)CC[C@]3(C)C(=CCC4[C@@]5(C)C[C@@H](O)[C@@H]6OC(c7ccccc7Br)OC[C@@]6(C)C5CC[C@]43C)C2C1 (some centres not stated) | 12.5% | 8.21% (active) | 14.7% | 36% | 33.1% | 40.2% | 35% | 9.3% (active) | 31.9% | 11.5% | 20.4% | 13.5% | 28% | 19.5% | 7.28% (active) | 6.88% (active) | 18.8% | 16.9% | 18.4%
Cc1cc(=O)oc2cc(OCCCOc3ccc(/C=C/C(=O)Nc4ccccc4N)cc3)ccc12 | 21.4% | 0.19% (active) | 44.2% | 37.5% | 40.9% | 7.97% (active) | 39.4% | 5.72% (active) | 48.3% | 21.3% | 9.28% (active) | -59.7% (active) | 38.3% | 26.8% | 4.44% (active) | 17.2% | 27.3% | 12.6% | -48.1% (active)
Clc1cccc(-c2ccc(OCCCN3CCN(c4ccncc4)CC3)cc2)c1 | -38.5% (active) | -39.1% (active) | 37.9% | 69.7% | 38.2% | 30.1% | 49.6% | 0.45% (active) | -2.27% (active) | 5.66% (active) | -37.5% (active) | 20.4% | -51.6% (active) | -66.2% (active) | -61.4% (active) | -76.7% (active) | -91.5% (active) | -43.8% (active) | -62.3% (active)
CCOC(=O)C1=C(N)N(c2ccccc2)C2=C(C(=O)CC(C)(C)C2)C1c1ccc([N+](=O)[O-])cc1 (configuration not stated) | 66.4% | 82.6% | 103% | 101% | 97.3% | 105% | 108% | 121% | 100% | 98.2% | 91.2% | 102% | 102% | 96.9% | 83.8% | 83.8% | 100% | 99.5% | 96.1%
COc1ccc2oc3c4[nH]c5ccccc5c4c4c(c3c2c1)C(=O)N(C(=O)OC(C)(C)C)C4=O | -5.86% (active) | -10.4% (active) | -20.1% (active) | 6.78% (active) | -6.75% (active) | -25.3% (active) | -1.25% (active) | -33.7% (active) | -1.85% (active) | -17.9% (active) | -7.22% (active) | -44.2% (active) | -26.4% (active) | 6.81% (active) | -25.9% (active) | 1.65% (active) | 23.2% | -18.9% (active) | -22.9% (active)
O=c1oc2ccccc2cc1-c1csc(N2N=C(c3ccccc3)CC2c2ccc(N3CCOCC3)cc2)n1 (configuration not stated) | 94.5% | 102% | 104% | 132% | 105% | 69.9% | 123% | 117% | 105% | 105% | 91.6% | 118% | 110% | 106% | 86.5% | 109% | 121% | 103% | 99.7%
